The source of these data is PubChem BioAssay AID651597 (National Center for Advancing Translational Sciences (NCATS), 2012).

The campaign covered roughly 1,100 compounds. About 390 (35%) were called active. Inconclusive results (about 30%) are left out. This is one part of the list. Values without a mark were called inactive. The call rests on the fitted dose curve; in most records, active means well fitted inhibition curve with a large enough effect; inconclusive means small, poorly fitted or top-dose-only effect; inactive means flat fitted curve, though single readings scatter.
On the % scale 0 is the no-effect control and ±100 the full control effect; potency means the concentration at half of the fitted maximal effect.

In the assay the target is Luciferin 4-monooxygenase (Photinus pyralis) (UniProt P08659). Kind of assay: qHTS of Nrf2 Activators: Hit Validation in Secondary FLuc Assay. Further: nearly all actives have a fitted effect of over 65% in size. The settings on record: firefly luciferase inhibition counter-screen, luminescence; series mostly up to 57.5 µM; activity, negative = inhibition: at the top concentration. A digest of the protocol:
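Purified firefly luciferase is tested for inhibition by compounds in the presence of its substrates, ATP and D-luciferin, each at Km. Inhibition marks likely false positives arising from reporter-enzyme stabilization.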
Regarding `O=C(Nc1nc2c(ccc3ccccc32)s1)c1ccco1`, the Potency is 4.78 µM (active).
With `Cc1c(=O)n(OCc2ccccc2)c2ccccc2[n+]1[O-]`, the “activity, negative = inhibition” value is -2.37%.
Still for that read-out and setting: the value for `O=C(NNC(=O)c1sccc1-n1cccc1)c1cccc(Cl)c1` was -17.1%.
With `COc1ccc(NC(=O)c2ccc([N+](=O)[O-])s2)c([N+](=O)[O-])c1`, the “activity, negative = inhibition” value was 2.08%.
Turning to `Cc1cc(C)n2nc(-c3ccc(F)cc3)cc2n1`, the Potency was 1.51 µM (active).
For the molecule `N#Cc1nc(-c2ccc(F)cc2)oc1NCc1ccco1`, the “activity, negative = inhibition” value was -27.6%.
As to `C=C1C2=C(C(=O)N1OC)[C@@H](O)[C@@](C)(O)[C@@H](CCCCC)O2`, the “activity, negative = inhibition” value is 1.91%.
For the molecule `Clc1ccc(/C=N/Nc2nnc(Cl)c3ccccc23)cc1`, the Potency was 0.338 µM (active).
Take `COC(=O)[C@@]1(Sc2ccc(C)cc2)CC(=O)N(C(=O)/C=C/c2ccccc2)[C@@H]1c1ccccc1`: the “activity, negative = inhibition” value was -4.35%.
Still for that read-out and setting: with `COC(=O)c1ccsc1NC(=O)CSc1nnnn1Cc1ccccc1` the figure was -14.3%.
As for `CC(C)(C)c1csc(NC(=O)CCS(=O)(=O)c2ccc(F)cc2)n1`, the “activity, negative = inhibition” value was -18.9%.
With `COc1ccc(Cl)cc1NC(=O)c1ccco1`, the “activity, negative = inhibition” value is 0.501%.
Consider `COc1ccccc1NC(=O)/C=C\c1ccco1`, for which the Potency was 10.7 µM (active).
On to `c1ccc(CSc2nccc(-c3ccco3)n2)cc1`, for which the Potency was 12 µM (active).
Consider `Cc1cccc2nc3c(nc12)-c1ccccc1C3=O`, for which the “activity, negative = inhibition” value was -28.5%.
Turning to `Cc1sc2c(c1C)C(=O)NC(c1ccccc1F)N2` (stereo not given), the Potency was 2.39 µM (active).
In the case of `O=C(Nc1ncc2c(n1)-c1ccccc1CC2)c1cccs1`, the Potency is 10.7 µM (active).
As to `O=C1N/C(=C\c2ccsc2)C(=O)N1Cc1ccc(F)cc1`, the “activity, negative = inhibition” value is -2.1%.
As to `COn1c(-c2ccccc2)nc2c1CCc1c-2no[n+]1[O-]`, the “activity, negative = inhibition” value was 0.412%.
With `COCCNc1ccc(-c2nc(-c3ccco3)no2)cc1[N+](=O)[O-]`, the Potency was 0.478 µM (active).
On to `Clc1ccc(C=Cc2ccccn2)cc1`, for which the Potency is 0.379 µM (active).
Still for that read-out and setting: with `CSc1ccc(C2NN=C(c3ccccc3)S2)cc1` (stereo not given) the figure was 0.0426 µM (active).
For `Cc1ccccc1/C=C1\C(=O)Nc2ccc(F)cc21`, the “activity, negative = inhibition” value was -16.3%.
The same measure, in the same setting: the value for `CCCc1nc([N+](=O)[O-])c(S(=O)(=O)c2ccccc2)n1CC(C)C` was -3.37%.
As to `CC1CN(c2sc(S(C)(=O)=O)nc2S(=O)(=O)c2ccc(Cl)cc2)CC(C)O1` (stereo not given), the “activity, negative = inhibition” value is -28.1%.
On to `CCOc1ccccc1NC(=O)C1COc2ccccc2O1` (stereo not given), for which the “activity, negative = inhibition” value was -24%.
On to `O=C(/C=C/c1ccc(-c2ccccc2[N+](=O)[O-])o1)c1ccccc1`, for which the Potency is 5.36 µM (active).
The same measure, in the same setting: the value for `O=C(Nc1ccccc1C(=O)N/N=C/c1ccco1)c1ccccc1` was 7.57 µM (active).
With `CCCc1cc(C(N)=O)c(NC(=O)c2ccco2)s1`, the Potency is 3.01 µM (active).
Same read-out and setting: with `COc1ccc(/C(N)=N/OC(=O)c2cccc([N+](=O)[O-])c2)cc1` the figure was 1.51 µM (active).
Consider `O=C(Nc1ccccc1)Nc1cccc2nsnc12`, for which the Potency was 2.69 µM (active).
Still for that read-out and setting: the value for `Cc1ccsc1-c1ccnc(-n2cccc2)n1` was 15.1 µM (active); that for `O=C1C(=Cc2ccco2)CCCC1=Cc1ccco1` was 2.69 µM (active).
On to `CN1C2CCC1/C(=C\c1ccccc1)C(=O)/C2=C\c1ccccc1`, for which the “activity, negative = inhibition” value was -3.98%.
Take `COc1cc(/C=N/Nc2ccccn2)cc(OC)c1O`: the Potency is 2.13 µM (active).
`COCCn1c(C(F)(F)F)ccc(NC(=O)c2ccccc2)c1=O`: the Potency is 4.78 µM (active).
Take `O=C1NC(=Nc2ccccc2)S/C1=C\c1ccccc1`: the Potency was 7.57 µM (active).
With `COC(=O)c1ccccc1NC(=O)COCc1cc(-c2cccs2)on1`, the “activity, negative = inhibition” value is -17.5%.
Still for that read-out and setting: with `O=C1c2cccc3cccc(c23)C(=O)N1Cc1ccco1` the figure was -1.75%.
For the molecule `Brc1ccc(-c2nnc(-c3cccnc3)c3conc23)cc1`, the “activity, negative = inhibition” value was -20.3%.
Same read-out and setting: with `CSc1nsc(SC)c1C(=O)Nc1ccc(C)cc1` the figure was -30%.
For `Cc1csc(NC(=S)NC(=O)c2ccccc2)n1`, the Potency was 2.13 µM (active).
Turning to `Brc1cc(Cc2nnc(-c3ccccc3)o2)c(Br)s1`, the “activity, negative = inhibition” value was -2.05%.
On the same count and under the same terms, with `Oc1ccccc1-n1nc2ccc3nonc3c2n1` the figure was -0.935%; with `O=C(Nc1ncnc2sc3c(c12)CCC3)c1ccco1`, 0.673%.
Still for that read-out and setting: with `COc1ccc(Cl)cc1C(=O)NC(=S)Nc1nc(C)cc(C)n1` the figure was -3.81%.
Consider `Cc1ccc(O)c(NC(=O)c2cccc(NC(=O)c3ccco3)c2)c1`, for which the Potency was 12 µM (active).
On to `CSc1nc(Oc2ccc3ccccc3c2)c2sccc2n1`, for which the “activity, negative = inhibition” value is -2.81%.
With `Cn1c(N)c(C(=O)COC(=O)c2nc(Cl)ccc2Cl)c(=O)n(C)c1=O`, the “activity, negative = inhibition” value was -3.17%.
As for `COc1cccc(C2=CC(c3cccs3)n3nnnc3N2)c1` (stereo not given), the “activity, negative = inhibition” value is -29.4%.
For `Cc1ccc(-c2cc(-c3cccc(F)c3)n[nH]2)c(O)c1`, the Potency is 1.2 µM (active).
In the case of `Cc1ccc(N=C2NC(=O)/C(=C/C=C/c3ccco3)S2)cc1`, the Potency was 8.49 µM (active).
The same measure, in the same setting: with `Oc1ccccc1C=NN=C1c2ccccc2-c2ccccc21` the figure was 4.26 µM (active); with `COc1ccc(/C=C2/CCCC(CN(C)C)C2=O)cc1` (stereo not given), 3.38 µM (active).
As for `O=C(/C=C/c1ccco1)Nc1cccc2cccnc12`, the Potency is 4.78 µM (active).
